Here are results for 1 sequence from PMC7862700, “An all-to-all approach to the identification of sequence-specific readers for epigenetic DNA modifications on cytosine”.

Assay in all cases: DAPPL (digital affinity profiling via proximity ligation, sequencing); 10 mM Tris-HCl pH 7.5, 50 mM NaCl, 1 mM DTT, 4% glycerol, room temperature, 30 min; GST-TFs on glutathione beads, 16-mer random dsDNA library, 0.1% formaldehyde crosslink after washing; high values mean tight binding
The target of one test is T1, FLI1 (Homo sapiens, UniProt Q01543 1-452).
T1 sequence: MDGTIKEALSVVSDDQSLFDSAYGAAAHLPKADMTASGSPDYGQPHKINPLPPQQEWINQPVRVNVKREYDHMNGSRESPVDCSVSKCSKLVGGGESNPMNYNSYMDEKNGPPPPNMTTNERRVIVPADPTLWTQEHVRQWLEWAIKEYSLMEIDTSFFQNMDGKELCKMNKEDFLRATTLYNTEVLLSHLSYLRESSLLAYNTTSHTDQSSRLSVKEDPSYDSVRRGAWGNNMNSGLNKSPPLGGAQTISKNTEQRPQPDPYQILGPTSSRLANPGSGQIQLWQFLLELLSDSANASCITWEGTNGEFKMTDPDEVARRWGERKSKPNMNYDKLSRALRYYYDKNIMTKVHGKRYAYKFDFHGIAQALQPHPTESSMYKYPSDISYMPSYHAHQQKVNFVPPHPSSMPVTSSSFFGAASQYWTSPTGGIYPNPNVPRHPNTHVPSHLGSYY
To be noted: protein: recombinant; tags: N-terminal GST; dsDNA, one strand shown. Summed up: (§1)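 Human transcription factors were made in yeast as GST fusions, captured on glutathione beads and barcoded with DNA. With a tag-only sample included, the pool was incubated with 200 nmole of a random double-stranded 16-mer DNA library in Tris/NaCl/DTT/glycerol buffer at room temperature for 30 min, then crosslinked with 0.1% formaldehyde after washing, ligated by proximity, amplified and sequenced. For binding signal, each hexamer's read frequency for a factor is divided by its frequency for the tag-only sample.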

Another test has as its target T2, ELK1 (Homo sapiens, UniProt P19419 1-428).
T2 sequence: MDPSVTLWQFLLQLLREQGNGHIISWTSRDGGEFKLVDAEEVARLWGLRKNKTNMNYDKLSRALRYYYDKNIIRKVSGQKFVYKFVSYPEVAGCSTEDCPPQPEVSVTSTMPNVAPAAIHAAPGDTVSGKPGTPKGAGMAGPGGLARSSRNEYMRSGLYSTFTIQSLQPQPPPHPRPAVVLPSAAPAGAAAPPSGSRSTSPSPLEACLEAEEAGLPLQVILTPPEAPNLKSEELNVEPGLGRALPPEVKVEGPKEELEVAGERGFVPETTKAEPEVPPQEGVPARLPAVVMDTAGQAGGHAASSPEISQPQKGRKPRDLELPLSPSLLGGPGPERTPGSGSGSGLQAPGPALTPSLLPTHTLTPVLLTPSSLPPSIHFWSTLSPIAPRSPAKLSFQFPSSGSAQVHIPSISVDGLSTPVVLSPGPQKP
To be noted: protein: recombinant; tags: N-terminal GST; dsDNA, one strand shown. In a few lines: as §1

A further test deals with T3, GABPA (Homo sapiens, UniProt Q06546 1-454).
T3 sequence: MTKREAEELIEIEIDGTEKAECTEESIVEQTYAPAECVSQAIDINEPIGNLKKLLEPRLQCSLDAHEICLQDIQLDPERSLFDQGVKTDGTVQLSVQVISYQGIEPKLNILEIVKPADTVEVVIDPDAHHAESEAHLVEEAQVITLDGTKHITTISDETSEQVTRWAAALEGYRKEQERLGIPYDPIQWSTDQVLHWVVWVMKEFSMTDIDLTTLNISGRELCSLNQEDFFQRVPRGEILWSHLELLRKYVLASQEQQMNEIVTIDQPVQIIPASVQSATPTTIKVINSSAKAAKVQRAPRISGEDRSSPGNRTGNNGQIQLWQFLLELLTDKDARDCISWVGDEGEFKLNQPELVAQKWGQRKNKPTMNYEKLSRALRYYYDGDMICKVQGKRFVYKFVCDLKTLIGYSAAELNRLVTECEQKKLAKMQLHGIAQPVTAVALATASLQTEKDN
To be noted: protein: recombinant; tags: N-terminal GST; dsDNA, one strand shown. In a few lines: as §1

Another test addresses T4, ERG (Homo sapiens, UniProt P11308 1-479).
T4 sequence: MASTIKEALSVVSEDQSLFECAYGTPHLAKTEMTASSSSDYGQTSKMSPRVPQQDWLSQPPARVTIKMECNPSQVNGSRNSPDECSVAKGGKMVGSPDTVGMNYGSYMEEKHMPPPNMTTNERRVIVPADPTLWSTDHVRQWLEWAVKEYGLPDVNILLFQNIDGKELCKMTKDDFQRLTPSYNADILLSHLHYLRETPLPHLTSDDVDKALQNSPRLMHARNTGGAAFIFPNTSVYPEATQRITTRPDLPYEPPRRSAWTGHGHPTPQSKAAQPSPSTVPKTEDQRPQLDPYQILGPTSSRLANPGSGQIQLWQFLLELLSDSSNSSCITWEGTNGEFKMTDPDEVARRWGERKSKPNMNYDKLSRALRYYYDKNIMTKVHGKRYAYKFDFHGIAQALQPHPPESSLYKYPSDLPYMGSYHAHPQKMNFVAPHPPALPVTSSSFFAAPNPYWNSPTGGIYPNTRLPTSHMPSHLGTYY
To be noted: protein: recombinant; tags: N-terminal GST; dsDNA, one strand shown. Summed up: as §1

The next test has as its target ELF1 (Homo sapiens, UniProt P32519 1-619). To be noted: protein: recombinant; tags: N-terminal GST; dsDNA, one strand shown. In a few lines: as §1
A further test concerns the target T5, EHF (Homo sapiens, UniProt Q9NZC4 1-300).
T5 sequence: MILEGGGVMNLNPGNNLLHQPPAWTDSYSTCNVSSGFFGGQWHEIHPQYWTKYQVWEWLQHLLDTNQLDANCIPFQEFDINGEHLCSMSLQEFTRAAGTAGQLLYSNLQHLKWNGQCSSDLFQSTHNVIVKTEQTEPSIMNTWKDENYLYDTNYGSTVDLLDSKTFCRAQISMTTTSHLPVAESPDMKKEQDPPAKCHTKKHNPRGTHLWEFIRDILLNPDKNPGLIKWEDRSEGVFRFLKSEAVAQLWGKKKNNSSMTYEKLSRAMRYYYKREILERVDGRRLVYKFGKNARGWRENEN
To be noted: protein: recombinant; tags: N-terminal GST; dsDNA, one strand shown. In a few lines: as §1

The next test deals with SPI1 (Homo sapiens, UniProt P17947 1-270). To be noted: protein: recombinant; tags: N-terminal GST; dsDNA, one strand shown. Summed up:
as §1

A further test has as its target SPIB (Homo sapiens, UniProt Q01892 1-262). To be noted: protein: recombinant; tags: N-terminal GST; dsDNA, one strand shown. Summed up:
as §1

For the next test, the target named is T6, ELK3 (Homo sapiens, UniProt P41970 1-407).
T6 sequence: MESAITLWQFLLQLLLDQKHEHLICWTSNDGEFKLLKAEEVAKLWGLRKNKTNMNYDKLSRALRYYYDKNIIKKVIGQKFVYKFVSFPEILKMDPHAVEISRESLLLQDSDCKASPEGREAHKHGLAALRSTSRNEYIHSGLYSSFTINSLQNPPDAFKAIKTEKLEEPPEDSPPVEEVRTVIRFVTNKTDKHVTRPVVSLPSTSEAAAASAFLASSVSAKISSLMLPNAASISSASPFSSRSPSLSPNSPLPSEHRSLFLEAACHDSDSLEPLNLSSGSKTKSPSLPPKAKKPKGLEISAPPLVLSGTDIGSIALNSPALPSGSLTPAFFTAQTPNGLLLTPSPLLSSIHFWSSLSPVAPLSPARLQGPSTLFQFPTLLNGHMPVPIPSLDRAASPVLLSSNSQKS
To be noted: protein: recombinant; tags: N-terminal GST; dsDNA, one strand shown. Summed up: as §1

Another test concerns the target T7, FEV (Homo sapiens, UniProt Q99581 1-238).
T7 sequence: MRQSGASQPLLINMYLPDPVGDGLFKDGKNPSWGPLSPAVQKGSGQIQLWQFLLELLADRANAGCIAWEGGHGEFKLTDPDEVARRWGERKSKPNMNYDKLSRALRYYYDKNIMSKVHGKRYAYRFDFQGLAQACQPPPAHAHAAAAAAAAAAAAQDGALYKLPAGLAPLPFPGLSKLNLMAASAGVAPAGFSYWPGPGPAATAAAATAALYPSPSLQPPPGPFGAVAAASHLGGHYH
To be noted: protein: recombinant; tags: N-terminal GST; dsDNA, one strand shown. Summed up:
as §1

The target in another test is ETV5 (Homo sapiens, UniProt P41161 1-510). To be noted: protein: recombinant; tags: N-terminal GST; dsDNA, one strand shown. In a few lines:
as §1

In the next test the target is HSF1 (Homo sapiens, UniProt Q00613 1-529). To be noted: protein: recombinant; tags: N-terminal GST; chain copies: 3; dsDNA, one strand shown. In a few lines:
as §1

The target of another test is T8, SPIC (Homo sapiens, UniProt Q8N5J4 1-248).
T8 sequence: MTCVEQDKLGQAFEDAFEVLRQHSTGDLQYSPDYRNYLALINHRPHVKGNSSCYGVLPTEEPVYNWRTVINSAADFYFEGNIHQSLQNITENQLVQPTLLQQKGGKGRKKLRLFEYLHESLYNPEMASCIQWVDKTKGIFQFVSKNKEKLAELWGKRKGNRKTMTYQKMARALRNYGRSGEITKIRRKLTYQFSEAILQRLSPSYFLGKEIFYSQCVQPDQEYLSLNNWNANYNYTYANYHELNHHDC
To be noted: protein: recombinant; tags: N-terminal GST; dsDNA, one strand shown. Summed up:
as §1

The target in the next test is ELF4 (Homo sapiens, UniProt Q99607 1-663). To be noted: protein: recombinant; tags: N-terminal GST; dsDNA, one strand shown. Summed up:
as §1

The next test concerns the target T9, ELK4 (Homo sapiens, UniProt P28324-2 1-405).
T9 sequence: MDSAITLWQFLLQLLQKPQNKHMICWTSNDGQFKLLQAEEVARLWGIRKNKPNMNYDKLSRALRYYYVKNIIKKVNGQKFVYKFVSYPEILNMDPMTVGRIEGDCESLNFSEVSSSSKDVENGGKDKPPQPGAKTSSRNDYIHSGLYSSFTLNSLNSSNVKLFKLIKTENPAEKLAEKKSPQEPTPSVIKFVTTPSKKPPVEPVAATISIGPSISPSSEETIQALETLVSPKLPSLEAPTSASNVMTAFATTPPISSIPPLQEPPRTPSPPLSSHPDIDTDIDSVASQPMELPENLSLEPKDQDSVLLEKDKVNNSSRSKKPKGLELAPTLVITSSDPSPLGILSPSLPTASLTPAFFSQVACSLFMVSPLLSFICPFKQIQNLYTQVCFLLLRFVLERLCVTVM
To be noted: protein: recombinant; tags: N-terminal GST; dsDNA, one strand shown. In a few lines: as §1

Another test deals with T10, ETV2 (Homo sapiens, UniProt O00321 1-342).
T10 sequence: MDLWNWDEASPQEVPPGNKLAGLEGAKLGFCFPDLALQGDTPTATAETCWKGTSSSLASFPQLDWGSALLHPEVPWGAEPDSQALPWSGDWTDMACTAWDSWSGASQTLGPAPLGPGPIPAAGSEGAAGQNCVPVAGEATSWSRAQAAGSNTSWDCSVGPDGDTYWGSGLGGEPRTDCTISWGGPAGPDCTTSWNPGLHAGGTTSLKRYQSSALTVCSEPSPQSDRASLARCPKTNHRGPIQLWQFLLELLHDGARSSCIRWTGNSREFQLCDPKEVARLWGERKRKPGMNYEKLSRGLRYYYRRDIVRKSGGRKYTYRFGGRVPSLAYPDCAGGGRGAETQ
To be noted: protein: recombinant; tags: N-terminal GST; dsDNA, one strand shown. In a few lines:
as §1

A further test concerns the target T11, ELF3 (Homo sapiens, UniProt P78545 1-371).
T11 sequence: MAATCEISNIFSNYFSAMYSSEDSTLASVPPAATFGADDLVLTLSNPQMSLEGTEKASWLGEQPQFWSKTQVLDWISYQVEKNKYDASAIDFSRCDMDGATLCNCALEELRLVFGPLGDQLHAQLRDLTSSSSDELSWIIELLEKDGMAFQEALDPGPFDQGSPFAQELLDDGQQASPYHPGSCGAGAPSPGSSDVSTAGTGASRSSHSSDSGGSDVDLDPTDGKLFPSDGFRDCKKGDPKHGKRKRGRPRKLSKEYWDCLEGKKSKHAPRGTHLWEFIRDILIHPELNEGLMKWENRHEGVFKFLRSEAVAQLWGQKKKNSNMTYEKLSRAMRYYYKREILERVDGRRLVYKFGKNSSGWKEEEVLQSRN
To be noted: protein: recombinant; tags: N-terminal GST; dsDNA, one strand shown. Summed up:
as §1

Another test addresses CRX (Homo sapiens, UniProt O43186 1-299). To be noted: protein: recombinant; tags: N-terminal GST; dsDNA, one strand shown. In a few lines:
as §1

The next test has as its target ETV1 (Homo sapiens, UniProt P50549 1-477). To be noted: protein: recombinant; tags: N-terminal GST; dsDNA, one strand shown. Summed up: as §1

Chain of SPIB (Q01892 whole entry): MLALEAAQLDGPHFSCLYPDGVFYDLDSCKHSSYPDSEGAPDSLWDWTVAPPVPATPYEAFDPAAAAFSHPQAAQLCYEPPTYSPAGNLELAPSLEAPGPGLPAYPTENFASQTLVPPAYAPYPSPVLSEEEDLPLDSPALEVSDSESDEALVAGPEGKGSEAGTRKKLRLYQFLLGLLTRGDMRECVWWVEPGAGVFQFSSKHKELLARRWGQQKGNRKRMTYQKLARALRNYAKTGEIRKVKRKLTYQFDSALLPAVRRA
Chain of ELF1 (P32519 whole entry): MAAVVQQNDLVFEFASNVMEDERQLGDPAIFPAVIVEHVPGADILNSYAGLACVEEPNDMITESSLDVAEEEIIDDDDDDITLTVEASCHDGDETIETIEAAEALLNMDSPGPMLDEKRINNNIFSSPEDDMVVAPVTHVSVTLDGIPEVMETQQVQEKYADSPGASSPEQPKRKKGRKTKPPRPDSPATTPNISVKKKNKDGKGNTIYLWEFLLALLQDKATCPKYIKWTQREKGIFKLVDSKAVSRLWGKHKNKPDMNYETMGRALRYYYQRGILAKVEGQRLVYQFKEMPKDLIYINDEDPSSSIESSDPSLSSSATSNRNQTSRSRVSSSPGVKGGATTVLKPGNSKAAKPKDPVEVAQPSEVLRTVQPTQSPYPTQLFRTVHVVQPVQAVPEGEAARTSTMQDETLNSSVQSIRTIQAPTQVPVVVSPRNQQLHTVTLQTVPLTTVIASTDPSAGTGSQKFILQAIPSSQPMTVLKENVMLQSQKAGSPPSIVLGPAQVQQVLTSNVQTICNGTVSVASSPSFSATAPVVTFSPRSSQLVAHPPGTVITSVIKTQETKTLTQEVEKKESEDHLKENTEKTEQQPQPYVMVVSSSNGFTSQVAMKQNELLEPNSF
Chain of CRX (O43186 whole entry): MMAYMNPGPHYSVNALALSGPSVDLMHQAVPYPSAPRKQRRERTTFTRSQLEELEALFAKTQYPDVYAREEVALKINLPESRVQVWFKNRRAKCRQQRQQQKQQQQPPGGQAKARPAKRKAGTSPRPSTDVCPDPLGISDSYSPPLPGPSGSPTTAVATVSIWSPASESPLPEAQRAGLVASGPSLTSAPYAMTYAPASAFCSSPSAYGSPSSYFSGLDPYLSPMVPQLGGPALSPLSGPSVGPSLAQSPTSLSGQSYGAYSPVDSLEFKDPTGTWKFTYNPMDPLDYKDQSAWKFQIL
Chain of ETV5 (P41161 whole entry): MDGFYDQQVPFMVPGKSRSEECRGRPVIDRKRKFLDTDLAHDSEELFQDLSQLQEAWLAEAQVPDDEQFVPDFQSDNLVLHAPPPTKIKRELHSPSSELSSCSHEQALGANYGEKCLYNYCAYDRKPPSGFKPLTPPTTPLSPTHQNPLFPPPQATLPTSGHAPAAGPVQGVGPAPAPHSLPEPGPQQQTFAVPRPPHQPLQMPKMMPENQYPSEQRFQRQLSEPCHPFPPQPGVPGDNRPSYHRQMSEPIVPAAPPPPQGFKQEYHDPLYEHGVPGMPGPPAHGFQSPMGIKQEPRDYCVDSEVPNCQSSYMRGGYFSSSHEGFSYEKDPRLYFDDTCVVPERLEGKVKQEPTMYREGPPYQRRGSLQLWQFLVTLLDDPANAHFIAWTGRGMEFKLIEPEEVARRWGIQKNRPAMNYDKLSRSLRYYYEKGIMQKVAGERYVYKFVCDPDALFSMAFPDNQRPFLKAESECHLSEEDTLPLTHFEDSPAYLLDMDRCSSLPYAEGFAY
Chain of ETV1 (P50549 whole entry): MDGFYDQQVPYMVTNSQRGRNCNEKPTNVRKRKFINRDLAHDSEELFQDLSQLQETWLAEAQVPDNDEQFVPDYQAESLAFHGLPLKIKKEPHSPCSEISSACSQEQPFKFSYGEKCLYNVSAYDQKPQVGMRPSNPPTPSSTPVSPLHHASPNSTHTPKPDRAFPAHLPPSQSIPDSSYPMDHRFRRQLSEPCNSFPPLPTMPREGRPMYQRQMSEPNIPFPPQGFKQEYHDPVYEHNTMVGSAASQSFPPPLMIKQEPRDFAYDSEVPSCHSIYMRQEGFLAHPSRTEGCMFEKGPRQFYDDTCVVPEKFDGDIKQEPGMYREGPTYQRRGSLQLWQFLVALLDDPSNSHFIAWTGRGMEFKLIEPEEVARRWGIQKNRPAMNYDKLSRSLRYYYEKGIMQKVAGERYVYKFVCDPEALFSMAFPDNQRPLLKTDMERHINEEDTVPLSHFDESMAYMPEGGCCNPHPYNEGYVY
Chain of ELF4 (Q99607 whole entry): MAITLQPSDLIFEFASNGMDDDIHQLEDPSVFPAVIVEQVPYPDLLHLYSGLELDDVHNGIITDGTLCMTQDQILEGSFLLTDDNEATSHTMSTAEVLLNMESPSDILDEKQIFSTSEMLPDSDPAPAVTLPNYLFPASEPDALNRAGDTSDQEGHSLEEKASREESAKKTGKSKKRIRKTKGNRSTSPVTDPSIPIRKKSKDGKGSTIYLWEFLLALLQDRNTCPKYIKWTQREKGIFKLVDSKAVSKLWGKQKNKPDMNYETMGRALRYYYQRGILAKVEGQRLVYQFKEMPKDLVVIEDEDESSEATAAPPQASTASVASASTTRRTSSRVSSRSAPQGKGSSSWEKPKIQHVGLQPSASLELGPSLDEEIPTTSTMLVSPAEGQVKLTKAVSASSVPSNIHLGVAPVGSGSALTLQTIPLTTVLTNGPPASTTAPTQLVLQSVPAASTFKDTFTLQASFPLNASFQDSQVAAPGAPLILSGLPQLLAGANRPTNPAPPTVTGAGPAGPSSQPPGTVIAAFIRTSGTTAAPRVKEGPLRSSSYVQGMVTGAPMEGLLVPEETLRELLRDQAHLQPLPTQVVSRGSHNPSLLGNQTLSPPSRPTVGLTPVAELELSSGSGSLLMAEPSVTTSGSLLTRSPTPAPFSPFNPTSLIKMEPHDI
Chain of HSF1 (Q00613 whole entry): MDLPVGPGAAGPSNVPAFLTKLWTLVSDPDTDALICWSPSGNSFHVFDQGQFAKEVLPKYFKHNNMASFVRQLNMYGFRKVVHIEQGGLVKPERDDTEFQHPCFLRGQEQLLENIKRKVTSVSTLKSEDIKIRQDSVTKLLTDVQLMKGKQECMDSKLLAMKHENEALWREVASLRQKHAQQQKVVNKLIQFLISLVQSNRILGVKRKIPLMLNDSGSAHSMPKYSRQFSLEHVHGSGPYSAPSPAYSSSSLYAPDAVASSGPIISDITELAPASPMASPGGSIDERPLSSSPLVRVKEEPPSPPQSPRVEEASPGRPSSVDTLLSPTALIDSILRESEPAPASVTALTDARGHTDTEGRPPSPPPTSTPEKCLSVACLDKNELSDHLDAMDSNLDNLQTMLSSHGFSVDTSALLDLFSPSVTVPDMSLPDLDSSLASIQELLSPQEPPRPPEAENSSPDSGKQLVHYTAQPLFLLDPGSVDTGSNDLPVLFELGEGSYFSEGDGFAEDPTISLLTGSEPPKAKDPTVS

For TTATAA, the binding signal is 1.21 fold enrichment (6-mer frequency, TF over GST control) in the test with FLI1; 1.16 fold enrichment (6-mer frequency, TF over GST control) with ELK1; 1.15 fold enrichment (6-mer frequency, TF over GST control) with GABPA; 1.14 fold enrichment (6-mer frequency, TF over GST control) in the test with ERG; 1.14 fold enrichment (6-mer frequency, TF over GST control) in the test with ELF1; 1.16 fold enrichment (6-mer frequency, TF over GST control) in the test with EHF. For the same sequence, the binding signal with SPI1 was 1.16 fold enrichment (6-mer frequency, TF over GST control); with SPIB, 1.2 fold enrichment (6-mer frequency, TF over GST control); with ELK3 it was 1.33 fold enrichment (6-mer frequency, TF over GST control); in the test with FEV it was 1.16 fold enrichment (6-mer frequency, TF over GST control); with ETV5, 1.13 fold enrichment (6-mer frequency, TF over GST control); in the test with HSF1, 1.79 fold enrichment (6-mer frequency, TF over GST control). In addition, the binding signal is 1.2 fold enrichment (6-mer frequency, TF over GST control) with SPIC; 1.11 fold enrichment (6-mer frequency, TF over GST control) with ELF4; 1.14 fold enrichment (6-mer frequency, TF over GST control) with ELK4; 1.12 fold enrichment (6-mer frequency, TF over GST control) in the test with ETV2; 1.32 fold enrichment (6-mer frequency, TF over GST control) with ELF3; 2.9 fold enrichment (6-mer frequency, TF over GST control) with CRX. Also, the binding signal with ETV1 is 1.13 fold enrichment (6-mer frequency, TF over GST control).
